In PubChem BioAssay (NCATS):
Unmarked numbers belong to inactive results. Results filed as inconclusive are left out. Activity calls are given as the source filed them. Unless noted, the call rests on the fitted dose curve; in most records, active means well fitted curve in either direction with a large enough effect (not every such curve was filed as active); inconclusive means small, poorly fitted or top-dose-only effect, or another doubt; inactive means flat fitted curve, though single readings scatter.

Columns and labels:
[1] = target: Lysosomal acid glucosylceramidase (Homo sapiens) (UniProt P04062); test: Glucocerebrosidase-p2 (AID 348; in the data active means potency below about 10 µM; further: potency means the concentration at half of the fitted maximal effect); conditions: purified GBA, blue fluorogenic substrate, 40 min
Sequence of Lysosomal acid glucosylceramidase (Homo sapiens) (P04062 whole entry, looked up): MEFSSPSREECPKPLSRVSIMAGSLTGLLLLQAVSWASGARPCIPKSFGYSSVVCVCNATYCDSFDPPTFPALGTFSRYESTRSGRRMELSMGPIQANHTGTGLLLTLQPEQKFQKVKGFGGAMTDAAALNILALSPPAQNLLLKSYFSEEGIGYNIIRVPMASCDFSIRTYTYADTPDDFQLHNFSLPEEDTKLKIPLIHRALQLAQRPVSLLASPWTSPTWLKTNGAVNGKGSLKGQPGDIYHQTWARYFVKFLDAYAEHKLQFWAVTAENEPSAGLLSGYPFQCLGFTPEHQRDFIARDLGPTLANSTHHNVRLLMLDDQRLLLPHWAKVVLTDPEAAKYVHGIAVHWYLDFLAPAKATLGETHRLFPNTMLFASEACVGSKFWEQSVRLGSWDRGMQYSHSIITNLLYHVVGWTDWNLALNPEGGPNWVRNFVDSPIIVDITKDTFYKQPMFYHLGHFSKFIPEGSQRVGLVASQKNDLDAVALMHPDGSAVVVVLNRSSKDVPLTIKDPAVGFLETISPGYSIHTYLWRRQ
Method in brief: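 Normal human glucocerebrosidase (0.2 nM) with blue fluorogenic substrate (80 uM final) in citrate/phosphate pH 5.9 with 10mM sodium taurocholate, 0.01% tween-20; 40 min RT, NaOH/glycine stop; fluorescence Ex 365/Em 440; AC50 from a titration from 0.6 nM upwards.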

[2] = AP1 Signaling Pathway (AID 357); conditions: ME-180 AP-1-bla reporter, EGF-induced, beta-lactamase ratio, 5 h; at 7.69 µM (top of the series) unless noted;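 further: ME-180 reporter cells stimulated with EGF at its EC50 level; on the % scale 0 is the no-effect control and ±100 the full control effect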
Method in brief: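 In this screen, ME-180 cells in Opti-MEM with 0.5% dialyzed FBS received EC50 EGF and compound titrations for 5 h. AP-1 reporter beta-lactamase was detected via CCF4 ratio, giving AC50 for positive and negative modulators.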

[3] = NFAT Signaling Pathway (AID 444); conditions: Jurkat NFAT-bla M1, carbachol, beta-lactamase ratio, 5 h; at 7.69 µM (top of the series) unless noted;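 further: carbachol stimulus at about its EC50 of 1 µM final; on the % scale 0 is the no-effect control and ±100 the full control effect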
Method in brief: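 Read-out: CCF4 FRET ratio (460 nm/530 nm) after 1 h RT dye loading, used for %activity and AC50 from titration series. Cells: Jurkat NFAT-β-lactamase/M1 line, treated with compound plus 1 uM carbachol for 5 h, 37 °C.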

[4] = Stat Signaling Pathway (AID 446); conditions: ME-180 (cervical carcinoma) SIE beta-lactamase reporter, IL-6 stimulated, 5 h; at 7.69 µM (top of the series) unless noted;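 further: ME-180 cervical cancer cells given 40 pM IL-6 alongside compound; SIE-controlled beta-lactamase reporter measured as 460/530 nm FRET emission ratio; on the % scale 0 is the no-effect control and ±100 the full control effect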
Method in brief: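 FRET read-out (405 nm excitation, 460/530 nm emission) of a beta-lactamase reporter under a STAT-inducible element in ME-180 cervical carcinoma cells. Cells with compound receive 40 pM IL-6 for 5 h. Values are normalised to AC90 stimulation and AC90 JAK-inhibitor controls.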

[5] = target: Glucocorticoid receptor (Homo sapiens) (UniProt P04150); test: GR-GFP Redistribution (AID 450;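 active means compounds whose dose series gives a full or clear partial fitted curve of increased nuclear translocation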; further: potency means the concentration at half of the fitted maximal effect); conditions: U2OS GR-GFP nuclear translocation, laser cytometry, 2 h
Sequence of Glucocorticoid receptor (Homo sapiens) (P04150 whole entry, looked up, the tested form may be a part): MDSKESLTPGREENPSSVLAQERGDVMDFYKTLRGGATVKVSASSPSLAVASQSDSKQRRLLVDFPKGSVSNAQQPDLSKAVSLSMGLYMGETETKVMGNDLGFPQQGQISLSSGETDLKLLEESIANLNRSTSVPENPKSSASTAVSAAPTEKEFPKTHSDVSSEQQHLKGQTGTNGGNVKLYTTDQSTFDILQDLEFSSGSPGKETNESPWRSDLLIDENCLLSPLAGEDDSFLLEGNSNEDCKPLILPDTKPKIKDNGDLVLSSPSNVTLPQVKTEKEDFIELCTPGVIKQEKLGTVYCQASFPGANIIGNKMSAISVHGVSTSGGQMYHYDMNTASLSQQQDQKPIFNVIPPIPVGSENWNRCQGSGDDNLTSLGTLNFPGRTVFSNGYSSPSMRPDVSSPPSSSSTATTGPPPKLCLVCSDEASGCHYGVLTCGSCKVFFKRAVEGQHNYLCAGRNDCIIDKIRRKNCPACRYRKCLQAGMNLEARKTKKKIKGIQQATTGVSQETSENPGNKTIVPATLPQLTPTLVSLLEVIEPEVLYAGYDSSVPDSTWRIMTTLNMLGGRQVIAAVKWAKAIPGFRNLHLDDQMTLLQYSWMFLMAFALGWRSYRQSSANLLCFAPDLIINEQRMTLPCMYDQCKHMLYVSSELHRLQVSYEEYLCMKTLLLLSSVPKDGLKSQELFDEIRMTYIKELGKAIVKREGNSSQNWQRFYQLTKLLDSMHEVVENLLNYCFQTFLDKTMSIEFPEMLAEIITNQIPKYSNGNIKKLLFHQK

[6] = target: Glucocorticoid receptor (Homo sapiens) (UniProt P04150); test: GR-EFC Redistribution (AID 451; calls by dose curve; further: potency means the concentration at half of the fitted maximal effect); conditions: CHO-K1 GR-EFC translocation, beta-gal luminescence, 2 h
Method in brief: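 Translocation of GR-ED fusion to nuclear EA restores b-gal, read by luminescence after 1 h room-temperature detection. Engineered CHO-K1 biosensor cells, 1,000/well, exposed 2 h at 37 C to titrations up to 46 uM final.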

[7] = target: Mitogen-activated protein kinase 10 (Mus musculus) (UniProt Q61831); test: JNK3 AlphaScreen Assay (AID 530); conditions: JNK3 lysate, c-Jun phosphorylation; series mostly up to 11.4 µM;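 further: kinase came from lysate of stimulated human HepG2 cells; signal reports phosphorylation of biotinylated GST-cJun 1-79 at Ser73 with 10 µM ATP; on the % scale 0 is the no-effect control and ±100 the full control effect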
Method in brief: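 Kinase buffer: 20 mM Tris-HCl pH 7.6, 10 mM MgCl2, 1 mM DTT, 0.1 mM Na3VO4, 0.01% Tween-20; ATP 10 uM. Substrate biotin-GST-cJun(1-79), enzyme from activated HepG2 lysates. Detection by Ser73 phospho-antibody AlphaScreen.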

[8] = target: 3',5'-cyclic-AMP phosphodiesterase 4B (Homo sapiens) (UniProt Q07343); test: qHTS Assay for Inhibitors of PDE-IV (AID 607; active means well fitted activation curve with a large enough effect in the main read-out, with a control signal flat, not every such curve was filed as active; further: % of control where 0% means no effect); conditions: HEK293 ACTOne CNG channel cells, membrane potential fluorescence; series mostly up to 22.9 µM
Sequence of 3',5'-cyclic-AMP phosphodiesterase 4B (Homo sapiens) (Q07343 whole entry, looked up): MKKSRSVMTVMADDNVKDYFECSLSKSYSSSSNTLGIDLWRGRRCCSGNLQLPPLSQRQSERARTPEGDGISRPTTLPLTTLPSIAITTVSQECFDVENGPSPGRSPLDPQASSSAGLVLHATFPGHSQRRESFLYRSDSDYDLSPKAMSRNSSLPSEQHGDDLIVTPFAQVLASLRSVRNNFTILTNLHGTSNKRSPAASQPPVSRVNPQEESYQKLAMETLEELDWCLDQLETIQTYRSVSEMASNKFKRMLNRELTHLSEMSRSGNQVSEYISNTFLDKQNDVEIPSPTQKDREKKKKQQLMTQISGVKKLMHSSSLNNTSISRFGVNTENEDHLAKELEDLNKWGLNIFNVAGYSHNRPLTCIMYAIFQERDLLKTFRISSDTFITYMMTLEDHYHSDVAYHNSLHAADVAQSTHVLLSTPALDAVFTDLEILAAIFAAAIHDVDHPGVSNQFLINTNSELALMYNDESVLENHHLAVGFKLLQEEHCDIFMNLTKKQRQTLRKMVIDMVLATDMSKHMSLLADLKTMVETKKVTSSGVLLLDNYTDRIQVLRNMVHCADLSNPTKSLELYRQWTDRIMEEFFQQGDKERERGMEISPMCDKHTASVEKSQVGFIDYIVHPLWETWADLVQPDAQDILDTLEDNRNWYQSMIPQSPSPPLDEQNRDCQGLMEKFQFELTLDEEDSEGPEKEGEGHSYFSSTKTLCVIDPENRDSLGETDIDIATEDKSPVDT
Method in brief: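 Cell-based read-out of cAMP via a modified cyclic nucleotide-gated channel and membrane potential dye (535/590 nm) in HEK293 cells expressing PDE4 endogenously. Compounds tested up to 22.9 uM final; 100 uM RO 20-1724 reference.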

| Structure (SMILES) | Potency [1] | activity change, negative = inhibition [2] [%] | activity change, negative = inhibition [3] [%] | activity, negative = inhibition [4] [%] | Potency [5] [µM] | Potency [6] [µM] | Potency [7] | Potency [8] |
| --- | --- | --- | --- | --- | --- | --- | --- | --- |
| NCCSc1nc(-c2ccccc2)c(-c2ccccc2)o1 | > 11.4 µM | 2.27 | -4.41 | -3.16 | > 46 | > 9.22 | inactive | inactive |
| Cc1ccc(CCCC(=O)O)cc1C | > 11.4 µM | 2.32 | 9.24 | 3.42 | > 46 | > 9.22 | inactive | inactive |
| NC(=O)N/N=C1\CC[C@H](O)C[C@@H]1CC(=O)O | > 11.4 µM | 11.5 | 5.67 | 0.119 | > 46 | > 9.22 | inactive | inactive |
| CC(C)(CCC(C)(C)c1ccccc1)c1ccccc1 | > 11.4 µM | -0.999 | 5.11 | -2.84 | > 46 | > 9.22 | inactive | inactive |
| N#CC(=NCCO)C1=C(O)c2ccccc2C1=O | > 11.4 µM | -1.5 | 17.6 | 10.7 | > 46 | > 9.22 | inactive | inactive |
| O=C1c2cccc(O)c2C(=O)c2c(O[C@@H]3O[C@H](CO)[C@@H](O)[C@H](O)[C@@H]3O)cccc21 | 2.95 µM (active) | 29.9 | 5.22 | 8.12 | > 46 | > 9.22 | inactive | inactive |
| O=C(O)C(=O)/C=C(\O)c1ccc(Br)cc1 | > 11.4 µM | -0.263 | 12.1 | 11.6 | > 46 | > 9.22 | inactive | inactive |
| O=C(O)C(=Cc1ccnc2ccccc12)C(=O)O | > 11.4 µM | -3.98 | 24.2 | 9.09 | > 46 | > 9.22 | inactive | inactive |
| O=C1OC(c2ccc(O)c(-c3ccccc3)c2)(c2ccc(O)c(-c3ccccc3)c2)c2c(Cl)c(Cl)c(Cl)c(Cl)c21 | > 11.4 µM | 10.7 | 19.3 | 5.56 | > 46 | > 9.22 | inactive | inactive |
| O=C(O)CCN1C(=S)CSC1=S | > 11.4 µM | -2.79 | 8.02 | 10.1 | > 46 | > 9.22 | inactive | inactive |
| CC(C)[C@@H](C(=O)O)N1C(=O)c2ccccc2C1=O | > 11.4 µM | -2.02 | -8.21 | 2.83 | > 46 | > 9.22 | inactive | inactive |
| O=C(O)[C@H]1CCc2ccc3ccccc3c2[C@H]1c1cccc2ccccc12 | > 11.4 µM | -12.8 | -25.8 | -8.82 | > 46 | > 9.22 | inactive | inactive |
| N=C(CC(=O)Nc1ccccn1)c1ccccc1 | > 11.4 µM | 3.96 | 28.4 | 5.02 | > 46 | > 9.22 | inactive | inactive |
| c1ccc(CO[C@H]2NCCN2Cc2ccccc2)cc1 | > 11.4 µM | 11 | 9.93 | 12.8 | > 46 | > 9.22 | inactive | inactive |
| COc1ccc2c(C)cc(C)nc2n1 | > 11.4 µM | 0.0891 | 9.21 | 8.73 | > 46 | > 9.22 | inactive | inactive |
| CC1=C(/C=C\C(=O)O)C(C)(C)CCC1 | > 11.4 µM | 4.18 | 11.9 | 0.469 | > 46 | > 9.22 | inactive | inactive |
| NC(=S)SCCC(=O)O | > 11.4 µM | 11.1 | 14.5 | 14.5 | > 46 | > 9.22 | inactive | inactive |
